Data on 64 molecules can be found in PubChem BioAssay AID2751 (The Scripps Research Institute Molecular Screening Center, 2010).

Each structure is given as a SMILES string. Several values for one entry are separate records, joined by “and”; a condition that tells them apart may be missing. Identical values can stand only once. Hit rate of the full screen: of about 320,000 compounds, about 2,200 (0.69%) were called active. Cut-off read from the data, not from the text of the source: active = inhibition above about 43%; inactive = the rest. Shown is part of a subset that was picked to be rich in actives. The source holds several records for some structures; these can differ, active in one and inactive in another.

The target in this test is Prolyl endopeptidase-like (Homo sapiens) (UniProt Q4J6C6). Put plainly: PREPL enzyme inhibitors, primary screen, biochemical, fluorescence polarization (AID 2751).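 Note: 0% = enzyme with DMSO and 100% = wells lacking enzyme.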 As to conditions: recombinant PREPL, fluorescence polarization activity-based probe; at 5.96 µM; stronger effect = higher value. (In general: Fluorescence polarisation rises when a labelled molecule tumbles more slowly, as on binding a larger partner.)
Chain of Prolyl endopeptidase-like (Homo sapiens) (Q4J6C6 whole entry, looked up): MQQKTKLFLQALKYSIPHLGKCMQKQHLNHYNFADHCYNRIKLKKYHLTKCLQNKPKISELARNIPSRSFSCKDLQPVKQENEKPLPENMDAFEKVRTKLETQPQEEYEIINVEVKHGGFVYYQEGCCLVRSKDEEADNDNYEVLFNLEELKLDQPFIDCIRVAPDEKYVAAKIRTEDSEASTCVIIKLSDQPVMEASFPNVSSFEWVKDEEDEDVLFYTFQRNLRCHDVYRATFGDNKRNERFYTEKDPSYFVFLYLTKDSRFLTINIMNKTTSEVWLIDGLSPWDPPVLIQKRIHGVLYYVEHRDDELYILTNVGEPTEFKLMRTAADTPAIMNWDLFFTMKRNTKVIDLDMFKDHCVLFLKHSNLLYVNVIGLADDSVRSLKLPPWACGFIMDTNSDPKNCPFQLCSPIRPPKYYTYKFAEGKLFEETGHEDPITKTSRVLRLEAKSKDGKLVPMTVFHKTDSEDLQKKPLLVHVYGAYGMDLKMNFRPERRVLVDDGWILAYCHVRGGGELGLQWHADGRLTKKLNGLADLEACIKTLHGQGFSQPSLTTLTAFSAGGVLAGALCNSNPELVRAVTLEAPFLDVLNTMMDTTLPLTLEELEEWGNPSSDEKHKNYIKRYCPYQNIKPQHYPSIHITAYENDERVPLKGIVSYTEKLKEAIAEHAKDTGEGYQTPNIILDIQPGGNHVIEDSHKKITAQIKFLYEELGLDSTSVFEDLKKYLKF
By inhibition is commonly meant the drop in the measured response relative to a control, in per cent. In the case of `CCCC(CCC(=O)OC)(C(=O)OCC)c1csc(N)n1` (centres undefined), the inhibition was 2.3% (inactive).
The result for `CCN1/C(=C\c2ccc3ccccc3[n+]2CC)Sc2cc(C)ccc21` reads 52.8% (active); that for `C=C(C)CNC(=S)N/N=C/c1ccccc1OCC(=O)O`, -3.72% (inactive).
The result for `O=S(=O)(CCc1nc2ccccc2o1)c1ccc(Cl)cc1` reads -9.37% (inactive); that for `COC(=O)C1CCN(C(=O)c2cc(=O)[nH]c3ccccc23)CC1`, -5.95% (inactive).
The result for `CC(Sc1nc2c([nH]c3ccccc32)c(=O)n1C)c1ccccc1` (centres undefined) reads -0.13% (inactive); that for `O=C(OCC(=O)N1CCc2ccccc21)c1ccc([N+](=O)[O-])cc1`, 18% (inactive).
For `Cc1noc(C)c1COC(=O)c1cc2ccccc2cc1O`, the inhibition was 3.42% (inactive).
To `CCOc1ccccc1C1CC(c2ccccc2)Nc2nc(N)nn21` (centres undefined) belongs 5.16% (inactive); to `COC(=O)C1=CN(c2ccc(F)c(F)c2)C=C(C(=O)OC)C1c1ccc([N+](=O)[O-])cc1`, -1.25% (inactive); to `O=C1N[C@H](Cc2c[nH]c3ccccc23)COC(=O)[C@H](Cc2ccc(F)cc2)C/C=C\C[C@H]1CC(=O)N(CCO)Cc1ccccc1`, 45.9% (active).
The result for `CCCn1c(SCC(=O)Nc2ccc(C)c(S(=O)(=O)N3CCOCC3)c2)n[nH]c1=O` reads 3.91% (inactive); that for `COc1cccc(NC(=O)c2nn(C34CC5CC(CC(C5)C3)C4)cc2[N+](=O)[O-])c1`, 1.65% (inactive); that for `CCNC(=O)N(CC)C[C@H]1N[C@@](CC)(C(=O)OC)[C@H]2C(=O)N(Cc3ccccc3)C(=O)[C@@H]12`, 2.12% (inactive).
For the molecule `CC[N+](C)(CC)CCC[n+]1c(-c2ccccc2)c2cc(N)ccc2c2ccc(N)cc21`, the inhibition was 65.2% (active).
`Cc1cc(C(=O)NCCc2ccc(Cl)cc2)c(C)o1`: the inhibition was 6.11% (inactive).
The result for `COC(=O)[C@]1(Cc2ccccc2)N[C@H](CN(C)S(=O)(=O)c2ccc(OC(F)(F)F)cc2)[C@@H]2C(=O)N(Cc3ccccc3)C(=O)[C@@H]21` reads 8.99% (inactive).
To `CC(C)c1ccc(S(=O)(=O)N2CCN(C(C)C(=O)NC3CCCC3)CC2)cc1` (centres undefined) belongs 5.61% (inactive).
The result for `CC1(C)CC[C@@]2(C(=O)O)C(C1)C1=CCC3[C@@]4(C)CC[C@H](O)C(C)(C)C4CC[C@@]3(C)[C@]1(C)C[C@H]2O` (some centres undefined) reads 21.2% (inactive).
With `COc1ccccc1OCC(=O)Nc1c2c(nn1-c1ccc(F)cc1)CS(=O)(=O)C2`, the inhibition is -4.94% (inactive).
To `c1ccc2c(NCC3CCCO3)nc(-c3ccncc3)nc2c1` (centres undefined) belongs 5.66% (inactive).
The result for `CC1CCN(C(=O)c2ccc3c(=O)n4c(nc3c2)CCCCC4)CC1` reads 10.4% (inactive); that for `CCN(CC)c1ccc2cc(C(N)=O)/c(=N\NC(=O)c3ccncc3)oc2c1`, 48.4% (active); that for `COc1ccc(CSc2nnnn2-c2ccc(O)cc2)cc1F`, -18.7% (inactive).
To `O=C(CCCCCN1C(=O)c2cccc3cccc(c23)C1=O)NCc1ccco1` belongs 5.95% (inactive); to `O=C1c2ccccc2C(=O)c2c1cccc2N1CCN(C/C=C/c2ccccc2)CC1`, 87.2% (active); to `CCN1CC(CN(C)Cc2nc(-c3ccc(Cl)cc3)no2)CC1=O` (centres undefined), 18.3% (inactive).
As for `COc1cc(NC(=O)COC(=O)CSc2ccc3ccccc3c2)c(C)cc1[N+](=O)[O-]`, the inhibition is 26.5% (inactive).
To `COP1(=O)C[C@@H](O)[C@@H](O)[C@@H](COCc2ccccc2)O1` (some centres undefined) belongs -5.04% (inactive); to `Cc1ccsc1/C=C1\SC(N2CCOCC2)=NC1=O`, 5.64% (inactive); to `COc1cccc2cc(C(N)=O)/c(=N\NC(=O)c3ccccc3)oc12`, -0.47% (inactive).
To `CCN(C(=O)COC(=O)C1CCN(S(=O)(=O)c2ccc(C)c(C)c2)CC1)C1CCS(=O)(=O)C1` (centres undefined) belongs 16.8% (inactive); to `N#C/C(=C/c1ccc(N2CCOCC2)o1)C(=O)N1CCOCC1`, 7.19% (inactive).
In the case of `Cc1ccc(C(=O)NNC(=O)CSc2nnc3ccccn23)cc1`, the inhibition is -1.75% (inactive).
The result for `NC(=O)CSc1c[nH]c2ccccc12` reads 7.6% (inactive).
Take `Cc1ccc(C(C)NC(=O)Cn2nc(C)c([N+](=O)[O-])c2C)cc1` (centres undefined): the inhibition was 11.6% (inactive).
To `CC(C)(CNC(=O)c1ccc(Cl)c(S(=O)(=O)N2CCc3ccccc3C2)c1)N1CCOCC1` belongs -27.3% (inactive); to `Cc1ccc(CN(CC(=O)NCC2CCCO2)S(=O)(=O)c2ccc(C)cc2)cc1` (centres undefined), -1.14% (inactive); to `Cc1cc(-c2nnc(SCC(=O)Nc3ccc(F)cc3)n2N)n[nH]1`, -0.73% (inactive).
To `CCC(CO)Oc1cc(NCc2ccccc2)c2ncn(C3CCCC3)c2c1` (centres undefined) belongs 43.8% (active); to `Cc1cc(Nc2ccccc2)n(C(=O)c2ccc(N)cc2)n1`, 32.7% (inactive); to `O=C(Nc1ccc([N+](=O)[O-])cc1)C1CC12CCC2` (centres undefined), 1.87% (inactive).
To `CCCc1cc(=S)n2c([nH]c3ccccc32)c1C#N` belongs 16% (inactive); to `CC(=O)Nc1ccc(S(=O)(=O)Nc2ccc(N3CCCCC3)cc2)cc1`, 59.6% (active); to `CC(=O)c1cc(NC(=O)c2ccccc2)c(=O)oc1/C=C/N(C)C`, 0.73% (inactive).
For the molecule `COc1ccc(CC(=O)N[C@@H](CCSC)c2nc3ccccc3[nH]2)cc1`, the inhibition was 5.96% (inactive).
As to `O=C(COC(=O)c1ccc(Cl)nc1)NCc1ccc2c(c1)OCO2`, the inhibition was 8.45% (inactive).
With `CC1CCN(C(=O)c2ccc3c(c2)NC(=O)CN3)CC1`, the inhibition was 57.5% (active).
To `Cc1cc(=O)n(C)c(=O)n1CCCNc1ccccc1` belongs 2.85% (inactive); to `C=C1C2C[C@H](O)C(C)(C)[C@@]2(O)[C@H](O)C[C@]23C[C@@](C)(O)[C@H](CC[C@H]12)[C@H]3O` (some centres undefined), -4.1% (inactive).
The result for `O=C(CSc1ncnc2sccc12)N1CCN(C(=O)c2cccs2)CC1` reads 6.26% (inactive); that for `CCOc1ccc2nc(N3CCCN(C(=O)Nc4ccccc4C)CC3)c(C#N)cc2c1`, 43.6% (active); that for `CCN1C(=O)/C(=C\N2CCOCC2)SC1=S`, -9.93% (inactive).
Take `C#CCOCCOCCOCCNc1nc(N2CCN(C(=O)CCCCCCCCCCNC(=O)[C@H](CCCCN)n3cc(C)nn3)CC2)nc(N2CCN(C(=O)CCCCCCCCCCNC(=O)[C@H](CO)n3cc(CCCSC)nn3)CC2)n1`: the inhibition was 35.2% (inactive).
To `COC(=O)[C@H]1[C@H]2C[C@H]3c4[nH]c5ccccc5c4CCN3C[C@@H]2CC[C@@H]1O` belongs 16.7% (inactive) and 45.8% (active); to `O=C(NN=Cc1ccc(N2CCOCC2)cc1)c1cc2ccccc2cc1O`, 19.7% (inactive).
On to `COc1ccc(C(=O)C2CCCN(C(=O)c3cnsn3)C2)c(C)c1` (centres undefined), for which the inhibition was 13.4% (inactive).
To `Oc1ccc2ccccc2c1N=Nc1nccs1` belongs 50.7% (active).
To `COc1ccc2c(c1)CCNC2Cc1ccc(OC)c(O)c1` (centres undefined) belongs 11.1% (inactive); to `NS(=O)(=O)c1ccc(CNC(=O)c2ccc(Cl)cc2[N+](=O)[O-])cc1`, 13.1% (inactive).
As to `Cc1ccc(N2CCN(C3=NC(=O)/C(=C\c4cccs4)S3)CC2)cc1`, the inhibition is 53% (active).
To `CCc1ccc(/C=C2\SC(N3CCOCC3)=NC2=O)cc1` belongs 19.1% (inactive).
To `CNC[C@H]1Oc2c(NC(=O)C3CCCCC3)cccc2C(=O)N([C@H](C)CO)C[C@@H]1C` belongs 1.75% (inactive); to `Cc1cccnc1NC(=O)c1cccc(S(=O)(=O)N2CCN(c3ccc(F)cc3)CC2)c1`, -7.81% (inactive).
